Only some compounds are listed: those with a hit (about 2.4% of all), similar ones and a draw of the others.
Pol eta inh – inhibitors of human DNA polymerase eta; recombinant Pol eta, fluorescent DNA replication assay; hit rate 1.2% among 390,000; Q9Y253; Potency, µM (highest dose often 114 µM), for the others: at the top dose activity change, negative = inhibition, most hits filed as inhibitors; note: % is set by controls: 0 for no effect and ±100 for the full control effect
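Pol eta (10 nM) was preincubated with compounds for 15 min at room temperature, after which fluorescent replication substrate (50 nM final) was added to start the reaction. Fluorescence was read kinetically at 0 and 10 min.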
FEN1 inh – inhibitors of human flap endonuclease 1. Recombinant FEN1 flap cleavage, fluorescence, 15 min. Potency, µM (highest dose often 114 µM), for inactives: top-dose activity change, negative = inhibition, actives largely listed as inhibitors. hit rate 0.35% among 390,000. AID 588795; note: % is set by controls: 0 for no effect and ±100 for the full control effect; nearly all actives have a fitted effect of over 65% in size
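Potency values derive from four-parameter Hill fits of normalized qHTS data. The reaction used 10 nM FEN1 preincubated 15 min at room temperature with compound, then 50 nM DNA substrate, read at 0 and 15 min.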
POLK inh – inhibitors of human DNA polymerase kappa | hit rate 0.53% among 400,000 | Q9UBT6 | purified Pol kappa, fluorescent DNA synthesis assay, 10 min | AID 588579 | Potency, µM (titrated, usually from 107 µM), inactives show top-dose activity, negative = inhibition, usual class: inhibitors; note: % is set by controls: 0 for no effect and ±100 for the full control effect
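First, compounds were pin-transferred onto 10 nM Pol kappa. After 15 min at room temperature, substrate was added to 50 nM final. Fluorescence was then measured kinetically at 0 and 10 min.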
WRN helicase inh – WRN helicase (human) inhibition; Q14191; WRN helicase unwinding, fluorescent forked duplex, kinetic; Potency, µM (top dose mostly 114 µM), for inactives: at the highest dose activity change, negative = inhibition, actives largely listed as inhibitors; hit rate 0.46% among 360,000; note: % is set by controls: 0 for no effect and ±100 for the full control effect; nearly all actives have a fitted effect of over 55% in size
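Kinetic red-fluorescence monitoring (525/598 nm) tracks WRN helicase activity after 100 nM fluorophore-quencher forked duplex and 2 mM ATP are added to 20 nM enzyme pretreated 15 min at room temperature with compound.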
POLI inh – inhibitors of human DNA polymerase iota. Potency, µM (doses to about 115 µM), for inactives: top-dose activity, negative = inhibition, actives largely listed as inhibitors. Q9UNA4. Pol iota fluorescent replication assay, 10 min. AID 588590. hit rate 1% among 390,000
Target sequence (Q9UNA4 whole entry, looked up): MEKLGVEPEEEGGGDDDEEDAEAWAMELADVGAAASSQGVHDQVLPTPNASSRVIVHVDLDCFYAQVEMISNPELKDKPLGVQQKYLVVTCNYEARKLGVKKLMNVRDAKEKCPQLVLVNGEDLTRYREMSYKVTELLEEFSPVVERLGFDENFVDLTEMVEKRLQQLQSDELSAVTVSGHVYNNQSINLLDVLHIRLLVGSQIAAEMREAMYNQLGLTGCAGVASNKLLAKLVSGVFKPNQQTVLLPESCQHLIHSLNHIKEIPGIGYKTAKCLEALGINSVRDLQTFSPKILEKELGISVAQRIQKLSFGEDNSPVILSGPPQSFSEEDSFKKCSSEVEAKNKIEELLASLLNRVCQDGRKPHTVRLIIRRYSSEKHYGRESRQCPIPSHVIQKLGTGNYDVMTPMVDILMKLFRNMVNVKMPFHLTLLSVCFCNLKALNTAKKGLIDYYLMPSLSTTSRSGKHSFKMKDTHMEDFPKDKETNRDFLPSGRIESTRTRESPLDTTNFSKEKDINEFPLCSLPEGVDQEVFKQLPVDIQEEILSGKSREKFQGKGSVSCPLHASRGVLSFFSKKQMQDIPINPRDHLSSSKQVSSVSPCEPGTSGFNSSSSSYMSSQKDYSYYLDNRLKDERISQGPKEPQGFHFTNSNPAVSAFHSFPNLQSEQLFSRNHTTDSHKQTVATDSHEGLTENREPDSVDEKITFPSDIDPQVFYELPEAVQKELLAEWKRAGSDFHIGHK
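Fluorescent replication assay read twice, at 0 min and 10 min after adding 50 nM (final) substrate. Enzyme (10 nM) and compounds were first incubated 15 min at room temperature; enzyme-free buffer wells were negative controls.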
POLB inh – DNA polymerase beta (human) inhibition. P06746. Pol beta primer extension/strand displacement, fluorescence kinetic. Potency, µM (highest dose often 114 µM), for the others: at the top dose activity change, negative = inhibition, usual class: inhibitors. hit rate 1.3% among 340,000; note: % is set by controls: 0 for no effect and ±100 for the full control effect
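Enzyme-only controls used 10 nM Pol beta; buffer lacking enzyme served as negative control. Compound preincubated 15 min, then 50 nM substrate added; 0 and 10 min reads at room temperature.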
Numbers without * were called inactive; [ ] = remark or other dose. Calls come from the whole dose curve; as a rule, active = well fitted curve in the direction sought with a large enough effect; inconclusive = small, poorly fitted or top-dose-only effect, or another doubt; inactive = no such curve, though single readings can be large; an effect the other way counts as inactive or inconclusive. Potency is the fitted concentration of half-maximal effect.

COc1ccc(-n2c(NC(=O)c3ccc(Br)o3)c(C#N)c3nc4ccccc4nc32)cc1 was read as POLB inh 32µM*.
`COc1ccc(-c2nc3ccccc3c(=O)n2N)cc1` gave Pol eta inh 9%, FEN1 inh -5%, POLK inh -12%, WRN helicase inh -3%, POLI inh 20% and POLB inh 56µM*.
Screening Cc1ccc(C(=O)Nc2ccc(S(=O)(=O)NC3=NCCCCC3)cc2)c(C)c1 returned Pol eta inh -18%, FEN1 inh -13%, POLK inh 2%, WRN helicase inh -19% and POLI inh 58%.
CCCc1ccc(/C=C2\C(=O)c3ccccc3C(O)=C2C(=O)OCC)cc1 was read as POLB inh 2%.
For CCNc1ccc(Br)cc(C(=O)/C=C/c2ccc3c(c2)OCO3)c1=O the results were Pol eta inh 11µM*, FEN1 inh inconclusive, POLK inh inconclusive, WRN helicase inh inconclusive, POLI inh 4µM* and POLB inh 20µM*.
Screening O=c1cc[nH]c2c1ccc1c(=O)cc[nH]c12 returned Pol eta inh 28µM*, FEN1 inh inconclusive, POLK inh inconclusive, WRN helicase inh -4%[11.6 µM], POLI inh inconclusive and POLB inh -23%.
`C#CCNC(=O)C1=C[C@@H](c2ccc(C#C)cc2)C[C@@H](OCCCCO)O1` gave Pol eta inh 25µM*, FEN1 inh inconclusive, POLK inh inconclusive, WRN helicase inh -31% and POLI inh 50µM*.
`Cc1oc2ccc(NS(=O)(=O)c3ccc(F)cc3)cc2c1C(=O)O` gave Pol eta inh -12%, FEN1 inh -1%, POLK inh -1%, WRN helicase inh 0%, POLI inh -9% and POLB inh 7%.
Screening CC[N+](CC)(CC)c1ccc(/C=C/c2ccc3ccccc3n2)cc1 returned FEN1 inh 40µM*, POLK inh 45µM* and POLI inh -5%.
CCOc1cc(CNc2ccc3c(c2)CCC3)ccc1O was read as Pol eta inh 5%, FEN1 inh 0%, POLK inh -4%, WRN helicase inh -4%, POLI inh inconclusive and POLB inh 9%.
`CCOC(=O)N1CCC(N2Cc3cccc(C(=O)NCc4ccc(OC)cc4)c3C2=O)CC1` gave POLB inh 16µM*.
COC(=O)c1cc(C(=O)OC)n(Cc2ccc(C)cc2)c1C was read as Pol eta inh 35µM*, FEN1 inh inconclusive, POLK inh inconclusive, WRN helicase inh -7%[11.6 µM], POLI inh inconclusive and POLB inh -28%.
Screening CC(=O)Nc1cc(O)c2nonc2c1O returned FEN1 inh inconclusive, POLK inh -14% and POLI inh -92%.
`COc1ccccc1C(=O)Nc1ccc(Cc2ccncc2)cc1` gave Pol eta inh -15%, FEN1 inh 16%, POLK inh -16%, WRN helicase inh 4%, POLI inh 25% and POLB inh 17%.
NC(=O)C[C@@H]1NC(=O)[C@H](CCC(=O)O)NC(=O)c2cc([N+](=O)[O-])cc(I)c2OCC[C@@H](C(N)=O)NC1=O was read as Pol eta inh 35µM*, FEN1 inh -6%, POLK inh inconclusive, WRN helicase inh -15%, POLI inh -14% and POLB inh -21%.
For CC[N+](CC)(CC)c1ccc(/C=C/c2ccnc3ccccc23)cc1 the results were FEN1 inh inconclusive, POLK inh 45µM* and POLI inh inconclusive.

Compound activity from PubChem.
